# Measured values as given in PubChem BioAssay AID504339 (National Center for Advancing Translational Sciences (NCATS), 2011).
# About 17,000 (4.4%) of roughly 390,000 compounds were called active. Roughly 8% stayed inconclusive and do not appear here. What follows is part of a selection rich in actives, with near analogues and random picks from the rest. A number with no mark means an inactive call. The call rests on the fitted dose curve; in most records, active means well fitted inhibition curve with a large enough effect; inconclusive means small, poorly fitted or top-dose-only effect; inactive means no such curve, though single readings can be large or run the other way.
# Molecular target: Lysine-specific demethylase 4A (Homo sapiens) (UniProt O75164)
# Test: qHTS Assay for Inhibitors of JMJD2A-Tudor Domain; further: nearly all actives have a fitted effect of over 50% in size
# Conditions: AlphaScreen JMJD2A-Tudor / H3K4me3 peptide binding; series mostly up to 114 µM; activity change, negative = inhibition: at the top concentration
# On the % scale 0 is the no-effect control and ±100 the full control effect; potency means the concentration at half of the fitted maximal effect.
# Chain of Lysine-specific demethylase 4A (Homo sapiens) (O75164 whole entry, looked up, the tested form may be a part): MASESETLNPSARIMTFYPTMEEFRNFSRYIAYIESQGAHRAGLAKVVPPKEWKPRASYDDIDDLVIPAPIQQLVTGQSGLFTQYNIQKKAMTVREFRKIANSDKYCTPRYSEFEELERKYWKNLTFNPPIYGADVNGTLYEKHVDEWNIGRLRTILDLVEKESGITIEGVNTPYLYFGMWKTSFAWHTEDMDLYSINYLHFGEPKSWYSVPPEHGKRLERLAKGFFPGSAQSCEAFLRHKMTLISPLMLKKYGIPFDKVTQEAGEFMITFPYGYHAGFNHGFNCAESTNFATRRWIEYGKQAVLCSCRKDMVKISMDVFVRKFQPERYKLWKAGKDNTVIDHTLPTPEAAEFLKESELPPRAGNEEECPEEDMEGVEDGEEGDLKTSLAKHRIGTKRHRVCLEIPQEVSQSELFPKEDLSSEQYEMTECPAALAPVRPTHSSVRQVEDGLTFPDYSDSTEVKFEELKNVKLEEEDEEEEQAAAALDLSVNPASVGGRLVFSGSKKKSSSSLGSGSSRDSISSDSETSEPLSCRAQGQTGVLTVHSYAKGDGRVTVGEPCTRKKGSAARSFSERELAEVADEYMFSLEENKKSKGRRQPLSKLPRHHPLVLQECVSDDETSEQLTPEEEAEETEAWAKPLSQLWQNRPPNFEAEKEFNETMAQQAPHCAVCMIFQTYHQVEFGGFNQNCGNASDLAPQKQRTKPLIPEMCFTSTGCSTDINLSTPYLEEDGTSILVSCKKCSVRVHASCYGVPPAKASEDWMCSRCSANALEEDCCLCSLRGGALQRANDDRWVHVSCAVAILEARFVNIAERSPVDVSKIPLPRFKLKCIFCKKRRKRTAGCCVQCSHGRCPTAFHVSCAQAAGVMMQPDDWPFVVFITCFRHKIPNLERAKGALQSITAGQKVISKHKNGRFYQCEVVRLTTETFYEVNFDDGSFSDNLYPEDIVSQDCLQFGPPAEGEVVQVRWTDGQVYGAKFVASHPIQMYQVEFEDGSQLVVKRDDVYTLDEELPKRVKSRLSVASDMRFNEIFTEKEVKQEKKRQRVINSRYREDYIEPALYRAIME
SMILES,Potency,"activity change, negative = inhibition"
C(=N/N1CCN(c2ccccc2)CC1)/c1cccs1,,-28.8%
O=C(CS(=O)(=O)c1cccc2nsnc12)N1CCN(c2cccc(Cl)c2)CC1,,-21.6%
CSc1n[nH]c(=S)n1N,17.8 µM (active),
CCCCC(=O)OC1=CN(Cc2ccccc2)S(=O)(=O)c2ccccc21,,44.4%
COc1ccccc1CNc1nc2ccc(Cl)cc2n2cnnc12,,0.336%
CCOC(=O)C1CCN(C(=O)/C=C/c2cc(OC)c(OC)c(OC)c2)CC1,,3.19% [at 57.1 µM]
Cc1nn(C)c(C(=O)NNC(=S)NC2CCCCC2)c1Cl,,1.49%
CCN(CC)S(=O)(=O)c1cccc(NC(=O)c2ccc(S(=O)(=O)N3CCCC3)cc2)c1,,-24.2%
COc1ccc(-c2nc(=N)sn2-c2ccccc2)cc1,5.62 µM (active),
Cc1ccc(C)c(NC(=S)NCC(c2cccnc2)N2CCOCC2)c1 (configuration not stated),,-11.5%
CN1/C(=C\C=C2\N=C(c3ccc(F)cc3)OC2=O)C(C)(C)c2ccccc21,56.2 µM (active),
CCn1cc(C(=O)NCCc2ccccc2)c(=O)c2cc(S(=O)(=O)N3CCCCCC3)ccc21,,-20.7%
c1ccc(CSc2nnc(-c3ccco3)c(-c3ccco3)n2)cc1,17.8 µM (active),
Cc1cc(C)cc(OCC(=O)Nc2c(C(=O)c3ccccc3)oc3ccccc23)c1,,12.7%
CC(=O)N1CCc2cc(S(=O)(=O)NC(Cc3ccccc3)C(=O)NCc3ccc(C)cc3)ccc21 (configuration not stated),,-24%
CCCCNC(=O)Cn1c(SCc2cccc(Cl)c2)nc2ccncc21,,-1.54% [at 57.1 µM]
OCCNc1nc2ccccc2n1-c1ncnc2sc3c(c12)CCC3,,-15.2%
Cc1c(NC(=O)C(C)(C)C)cccc1-c1nc2ccccc2s1,,7.62%
Cc1c(N=Nc2ccc(N(C)C)cc2)c(=O)n(-c2ccccc2)n1C,,-26.2%
COc1ccc(CCNC(=O)c2c3c(nc4ccccc24)C(=O)N(C2CCCCC2)C3)cc1OC,,-15.3%
Cc1ccc2[nH]c3c(=O)n(CC(=O)NC(C)C)ncc3c2c1,,-6.8%
Cc1ccccc1OCCSc1nc2ccc(NC(=O)c3ccco3)cc2s1,,-9.93%
CCOc1ccc(CCNC(=O)c2cc3c(=O)n(C)c4ccccc4c3n2C)cc1,,-18.5%

SMILES,Potency,"activity change, negative = inhibition"
COc1ccc(CCOC2OC(CO)C(OC(=O)/C=C/c3ccc(O)c(OC)c3)C(O[C@H]3O[C@@H](C)[C@H](O)[C@@H](O)[C@H]3O)C2O)cc1O (some centres not stated),,-23.8%
COc1ccc(SCc2cc(=O)c3ccc(C)c(C)c3[nH]2)cc1,,-22.7%
COc1ccccc1NC(=O)CN1C(=O)c2ccccc2Sc2ccc(C(=O)N3CCCC3)cc21,,-18.3%
CCOc1ccc(-n2c(SCC(N)=O)nnc2-c2ccco2)cc1,20 µM (active),
CC(C)(C)NC(=O)CSc1nc(-c2ccc(F)cc2)cc(C(F)(F)F)n1,,11.3%
Cc1cc(=O)n(C)c(=O)n1CCCNc1ccccc1,7.94 µM (active),
CCC(=O)N1CCc2cc(S(=O)(=O)NCCC(=O)Nc3cccc(C)c3C)ccc21,,-12%
CCC(=O)Nc1ccccc1-c1nc2ccccc2n(CC(=O)Nc2ccc(C)c(C)c2)c1=O,,-12.6%
COC(=O)c1ccc(NC(=O)c2cccc3c2C(=O)N(C2CCCCC2)C3)cc1,,-5.33%
Cc1ccc(C2C=C(c3ccc(Cl)cc3)Nc3nc(NC(=O)CCC(=O)O)nn32)cc1 (configuration not stated),79.4 µM (active),
CCOC(=O)N1CCN(C(=O)C2CCN(S(=O)(=O)c3cc(Cl)ccc3OCC)CC2)CC1,,-10.4%
CCN(CC)CCCN=Cc1c(O)n(-c2ccc(C)cc2)c(=O)c2ccccc12,,-18.3%
COc1cc(/C=N/O)cc(Br)c1OS(=O)(=O)c1ccc(C)cc1,,-17.4%
CC(C)CC(=O)N1CCN(Cc2cccc(Cl)c2)CC1,44.7 µM (active),
Cc1nnc(SCC(=O)NCc2ccccc2Cl)c2nn(-c3ccccc3)c(C)c12,,-5.86%
COc1cccc(CN2CCc3nc(SCC(=O)Nc4ccccc4)[nH]c(=O)c3C2)c1,,-12.3%
O=C(Cn1nc(Cc2cccnc2)c2ccccc2c1=O)N1CCN(c2ccccc2F)CC1,,-17.9%
O=C(Cn1cnc2c(OCc3ccccc3)ncnc21)NCCCn1ccnc1,,-13.8%
Cc1ccccc1Nc1nc(N)nc(CSc2nnc3ccccn23)n1,,-1.03%
CC(C)NC(=O)c1nn(-c2ccccc2F)nc1CO,,-10.1%
COc1cc(NC(=O)c2nc3ccccc3nc2C)cc(OC)c1OC,,-18.5%
O=C(O)CSc1ccc(S(=O)(=O)N2CCCC2)cn1,,-1.35%
CCCC(=O)N1c2ccc(-c3csc(N)n3)cc2CC1C (configuration not stated),,-22.4%

SMILES,Potency,"activity change, negative = inhibition"
Cc1ccc(-c2n[nH]c(=S)n2/N=C/c2cc3c(cc2[N+](=O)[O-])OCO3)cc1,10 µM (active),
O=C1/C(=C/c2coc3ccc(O)cc3c2=O)SC(=S)N1c1ccccc1,,-24%
Cc1ccccc1C(=O)Nc1nnc(S(=O)(=O)N(C)c2ccc(Cl)cc2)s1,,2.96%
CC1C(=O)N(Cc2ccccc2)c2ccccc2N1C(=O)c1ccccc1 (configuration not stated),,-14%
CCCn1c(NC(=O)C23CC4CC(CC(O)(C4)C2)C3)nc2ccccc21,,-14.9%
Cc1c(-c2nsc(NC(=O)c3cccc(Cl)c3)n2)nnn1-c1ccccc1C(F)(F)F,,-7.14%
CCOc1ccc(NC(=O)c2cc3c(=O)n(Cc4cccs4)ccc3nc2C)cc1,,-28%
O=[S+]([O-])(c1ccc2c(c1)OCCO2)N1CCN([S+](=O)([O-])c2c(Cl)cc(Cl)cc2Br)CC1,,-18.5%
Fc1ccc(/C=N/n2c(COc3ccccc3)n[nH]c2=S)cc1,56.2 µM (active),
COC(=O)c1ccc(N2CCOCC2)c(NC(=O)c2ccc3c(c2)OCCO3)c1,,-0.69%
CCc1nc(NCCO)c(C#N)c2c1CCCC2,,-15%
CCCC(=O)Nc1ccc(NC(=O)c2sc3ccccc3c2Cl)cc1,,-8.17%
COc1cc(CN2CCC(C(N)=O)CC2)ccc1OCc1ccccc1,50.1 µM (active),
O=C(Nc1nnc(-c2ccccc2F)s1)c1ccccc1F,,-11%
CC(C)c1ccc(NC(=O)CN(C)S(=O)(=O)c2ccc3c(c2)c(=O)n(C)c(=O)n3C)cc1,,0.337%
CCOC(=O)c1ccc(NC(=O)c2csc3c2CCCCC3)cc1,,6.91%
Cc1ccccc1NC(=O)CSC(=O)c1ccccc1,89.1 µM (active),
Cc1ccc(-c2ccnc3[nH]n(-c4ccccc4)c(=O)c23)cc1,,-13.3%
Nc1ccc2nc3c(=O)[nH]c(=S)[nH]c3nc2c1,2.51 µM (active),
COc1ccc(-c2cc(NCc3ccc(F)cc3)n3cnnc3n2)cc1,,-35.8%
O=C(c1cccnc1)N(c1cc2sc(=O)oc2c2ccccc12)S(=O)(=O)c1ccccc1,25.1 µM (active),
